Reference: publication PMC7862700, “An all-to-all approach to the identification of sequence-specific readers for epigenetic DNA modifications on cytosine”

What was measured:
Assay in all cases: DAPPL (digital affinity profiling via proximity ligation, sequencing); 10 mM Tris-HCl pH 7.5, 50 mM NaCl, 1 mM DTT, 4% glycerol, room temperature, 30 min; GST-TFs on glutathione beads, 16-mer random dsDNA library, 0.1% formaldehyde crosslink after washing; high values mean tight binding
Details in all cases: protein: recombinant; tags: N-terminal GST; dsDNA, one strand shown
FLI1 = target: T1, FLI1 (Homo sapiens, UniProt Q01543 1-452)
T1 sequence: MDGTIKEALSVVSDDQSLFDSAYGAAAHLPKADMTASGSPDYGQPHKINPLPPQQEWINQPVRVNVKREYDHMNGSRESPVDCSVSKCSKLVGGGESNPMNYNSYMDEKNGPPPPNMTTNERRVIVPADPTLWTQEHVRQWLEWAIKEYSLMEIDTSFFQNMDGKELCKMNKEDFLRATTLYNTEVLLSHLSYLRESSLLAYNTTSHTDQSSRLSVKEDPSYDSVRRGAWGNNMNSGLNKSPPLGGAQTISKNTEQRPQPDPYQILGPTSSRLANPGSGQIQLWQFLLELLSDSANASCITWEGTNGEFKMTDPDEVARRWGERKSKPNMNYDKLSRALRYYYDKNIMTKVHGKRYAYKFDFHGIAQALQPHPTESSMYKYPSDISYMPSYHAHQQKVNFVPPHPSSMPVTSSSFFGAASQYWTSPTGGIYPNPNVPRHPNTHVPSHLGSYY
Outline: (§1)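 In yeast, human transcription factors were expressed with a GST fusion, then pulled down on glutathione beads and given DNA barcodes. Pooled with a tag-only sample, they were exposed to 200 nmole of a 16-mer random double-stranded DNA library (Tris/NaCl/DTT/glycerol buffer, room temperature, 30 min), washed, crosslinked with 0.1% formaldehyde, proximity-ligated using BsaI/T4 ligase for 1 h at 37 °C, PCR-amplified and read on an Illumina NextSeq500. Each hexamer's frequency of reads for a factor, divided by the matching frequency for the tag-only sample, gives the binding signal.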

ELK1 = target: T2, ELK1 (Homo sapiens, UniProt P19419 1-428)
T2 sequence: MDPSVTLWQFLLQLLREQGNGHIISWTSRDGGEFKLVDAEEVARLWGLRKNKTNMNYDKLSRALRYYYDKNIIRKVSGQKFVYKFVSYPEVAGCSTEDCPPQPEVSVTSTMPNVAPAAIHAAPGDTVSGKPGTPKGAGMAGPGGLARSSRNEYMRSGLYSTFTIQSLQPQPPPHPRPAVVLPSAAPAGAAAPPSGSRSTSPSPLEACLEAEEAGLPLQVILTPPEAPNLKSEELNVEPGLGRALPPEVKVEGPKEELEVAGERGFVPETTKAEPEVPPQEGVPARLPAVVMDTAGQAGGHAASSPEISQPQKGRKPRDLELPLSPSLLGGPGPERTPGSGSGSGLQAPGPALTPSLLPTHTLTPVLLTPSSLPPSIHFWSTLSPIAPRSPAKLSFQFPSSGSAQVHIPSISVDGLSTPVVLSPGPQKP
Outline: as §1

GABPA = target: T3, GABPA (Homo sapiens, UniProt Q06546 1-454)
T3 sequence: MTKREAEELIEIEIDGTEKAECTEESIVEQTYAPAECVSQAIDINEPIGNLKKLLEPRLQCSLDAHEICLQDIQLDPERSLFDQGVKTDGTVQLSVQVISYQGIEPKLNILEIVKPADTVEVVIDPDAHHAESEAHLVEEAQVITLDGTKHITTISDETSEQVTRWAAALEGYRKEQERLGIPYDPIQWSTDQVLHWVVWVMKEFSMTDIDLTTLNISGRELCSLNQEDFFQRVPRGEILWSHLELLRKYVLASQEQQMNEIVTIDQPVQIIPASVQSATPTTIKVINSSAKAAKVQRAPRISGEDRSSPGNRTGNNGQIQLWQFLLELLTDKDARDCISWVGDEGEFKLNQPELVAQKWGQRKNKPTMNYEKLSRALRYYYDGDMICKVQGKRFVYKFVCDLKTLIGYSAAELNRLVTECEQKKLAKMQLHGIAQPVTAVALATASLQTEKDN
Outline: as §1

ERG = target: T4, ERG (Homo sapiens, UniProt P11308 1-479)
T4 sequence: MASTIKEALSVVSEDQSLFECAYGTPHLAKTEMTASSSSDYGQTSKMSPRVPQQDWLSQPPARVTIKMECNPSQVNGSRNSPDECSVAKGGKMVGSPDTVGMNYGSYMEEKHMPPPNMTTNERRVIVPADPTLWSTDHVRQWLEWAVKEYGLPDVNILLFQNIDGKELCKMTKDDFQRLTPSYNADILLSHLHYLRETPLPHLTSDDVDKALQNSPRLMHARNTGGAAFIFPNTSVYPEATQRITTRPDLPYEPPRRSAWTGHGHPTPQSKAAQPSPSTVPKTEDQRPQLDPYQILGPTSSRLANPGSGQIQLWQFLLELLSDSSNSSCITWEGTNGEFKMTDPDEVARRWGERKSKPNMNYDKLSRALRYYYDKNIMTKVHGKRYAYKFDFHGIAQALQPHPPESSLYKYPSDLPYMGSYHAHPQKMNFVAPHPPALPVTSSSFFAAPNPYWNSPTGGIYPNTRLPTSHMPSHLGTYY
Outline: as §1

ELF1 = ELF1 (Homo sapiens, UniProt P32519 1-619)
Sequence of ELF1 (P32519 whole entry): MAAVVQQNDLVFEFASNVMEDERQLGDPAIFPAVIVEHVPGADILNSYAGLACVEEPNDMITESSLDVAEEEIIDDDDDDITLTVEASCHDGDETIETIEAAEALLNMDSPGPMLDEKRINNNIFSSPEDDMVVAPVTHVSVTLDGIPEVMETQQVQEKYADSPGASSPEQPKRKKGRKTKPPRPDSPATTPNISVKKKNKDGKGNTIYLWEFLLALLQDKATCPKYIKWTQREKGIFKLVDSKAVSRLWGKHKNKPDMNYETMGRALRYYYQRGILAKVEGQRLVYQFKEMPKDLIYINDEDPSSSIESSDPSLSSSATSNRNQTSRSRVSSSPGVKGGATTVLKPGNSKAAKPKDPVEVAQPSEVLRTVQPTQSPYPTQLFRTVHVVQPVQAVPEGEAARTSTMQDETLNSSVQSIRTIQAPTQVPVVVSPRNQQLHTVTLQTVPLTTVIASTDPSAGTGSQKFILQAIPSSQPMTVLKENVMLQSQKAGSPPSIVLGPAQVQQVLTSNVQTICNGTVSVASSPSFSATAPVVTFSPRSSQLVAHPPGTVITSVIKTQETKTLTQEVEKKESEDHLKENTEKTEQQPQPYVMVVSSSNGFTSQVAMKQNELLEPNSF
Outline: as §1

EHF = target: T5, EHF (Homo sapiens, UniProt Q9NZC4 1-300)
T5 sequence: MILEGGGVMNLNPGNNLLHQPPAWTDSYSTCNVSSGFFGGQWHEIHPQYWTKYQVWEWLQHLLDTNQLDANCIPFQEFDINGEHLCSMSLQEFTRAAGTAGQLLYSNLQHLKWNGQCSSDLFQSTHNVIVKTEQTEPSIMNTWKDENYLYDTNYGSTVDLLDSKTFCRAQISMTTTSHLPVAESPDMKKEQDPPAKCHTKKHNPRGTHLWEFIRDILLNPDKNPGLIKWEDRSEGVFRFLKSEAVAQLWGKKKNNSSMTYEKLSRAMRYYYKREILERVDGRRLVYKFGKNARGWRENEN
Outline: as §1

SPI1 = SPI1 (Homo sapiens, UniProt P17947 1-270)
Outline: as §1

SPIB = SPIB (Homo sapiens, UniProt Q01892 1-262)
Sequence of SPIB (Q01892 whole entry): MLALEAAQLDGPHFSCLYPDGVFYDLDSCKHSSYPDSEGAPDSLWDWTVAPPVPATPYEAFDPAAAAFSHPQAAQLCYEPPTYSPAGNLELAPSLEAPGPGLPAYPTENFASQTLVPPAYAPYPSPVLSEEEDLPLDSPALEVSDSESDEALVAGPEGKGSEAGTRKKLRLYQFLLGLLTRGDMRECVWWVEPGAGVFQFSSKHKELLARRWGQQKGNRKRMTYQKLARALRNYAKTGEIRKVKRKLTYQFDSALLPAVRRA
Outline: as §1

ELK3 = target: T6, ELK3 (Homo sapiens, UniProt P41970 1-407)
T6 sequence: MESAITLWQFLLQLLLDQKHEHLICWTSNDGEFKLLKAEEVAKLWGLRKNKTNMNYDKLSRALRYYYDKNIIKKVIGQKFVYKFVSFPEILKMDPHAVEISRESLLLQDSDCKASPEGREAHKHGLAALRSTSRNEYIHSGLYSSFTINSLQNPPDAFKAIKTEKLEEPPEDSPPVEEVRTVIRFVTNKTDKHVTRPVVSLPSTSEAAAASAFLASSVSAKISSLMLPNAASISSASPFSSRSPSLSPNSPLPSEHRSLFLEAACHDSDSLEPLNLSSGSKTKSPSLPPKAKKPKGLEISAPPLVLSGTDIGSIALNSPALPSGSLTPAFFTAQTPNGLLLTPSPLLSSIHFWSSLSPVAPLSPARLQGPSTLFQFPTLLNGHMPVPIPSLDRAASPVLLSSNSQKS
Outline: as §1

CTTCCT
binding signal (FLI1): 3.11 fold enrichment (6-mer frequency, TF over GST control) | binding signal (ELK1): 2.94 fold enrichment (6-mer frequency, TF over GST control) | binding signal (GABPA): 2.95 fold enrichment (6-mer frequency, TF over GST control) | binding signal (ERG): 3.65 fold enrichment (6-mer frequency, TF over GST control) | binding signal (ELF1): 3.01 fold enrichment (6-mer frequency, TF over GST control) | binding signal (EHF): 3.28 fold enrichment (6-mer frequency, TF over GST control) | binding signal (SPI1): 5.09 fold enrichment (6-mer frequency, TF over GST control) | binding signal (SPIB): 3.4 fold enrichment (6-mer frequency, TF over GST control) | binding signal (ELK3): 3.04 fold enrichment (6-mer frequency, TF over GST control)
